Consider 39 compounds from ChEMBL document CHEMBL3988442, “University of Dundee, Small-Polar-MMV Screening Library” (2021).

This test deals with AMP-activated protein kinase, AMPK (Homo sapiens) (UniProt P54646+O43741+P54619+Q9UGJ0+Q9Y478+Q13131+Q9UGI9). Kind of test: AMP-dependent Kinase enzyme assay. An in vitro enzyme assay that detects ADP turnover that is directly proportional to AMPK activity. This uses naive AMPK that is activated during the assay with MK-8722. The arrangement: scale not given: direction of the effect not stated beside the values. The settings on record: 30 µM. Format: functional.
As to `Cc1ccccc1[C@@H]1CN(Cc2ccc(C(F)(F)F)nc2)C[C@H]1C(=O)O`, the Percent Effect was -5.65%.

In the case of `Cc1nc2cc(-c3nccn3C)nn2c(N2CCC(O)CC2)c1C`, the Percent Effect was determined as 20.2%.

`NC(=O)C1CCN(C(=O)CCSCc2ccccc2)CC1`: the Percent Effect stood at 8.64%.

`CCc1cnc(N2CCCC(CCC(N)=O)C2)nc1` (centres undefined): the Percent Effect is -6.19%.

`Cc1ccccc1Cc1nc(CSc2nnc(N)n2C)no1`: the Percent Effect was determined as 2.88%.

Turning to `CC(C)NC(=O)N1CCCCCC1C1CCN(c2ncccn2)CC1` (centres undefined), the Percent Effect was -6.91%.

Turning to `Cc1cccc(C)c1Nc1noc2c1CN(C(=O)c1ccn(C)n1)CC2`, the Percent Effect was 15.9%.

`Cc1cc(C)c2c(NC(C)c3nncn3C3CCCC3)ncnc2n1` (centres undefined): the Percent Effect is 4.35%.

In the case of `CCc1nn(C)c(Cl)c1CN1CCCC2(C1)CN(C)C(=O)O2` (centres undefined), the Percent Effect was 5.15%.

Consider `COc1cc(N2CCN(Cc3ccsc3)C(CCO)C2)nc(N)n1` (centres undefined), for which the Percent Effect was -5.18%.

With `CCCn1ncc(C(=O)N2CCCC(OCc3ccccn3)C2)c1C` (centres undefined), the Percent Effect is -1.18%.

On to `O=C(NCc1ccccn1)c1cc2n(n1)CCNC2`, for which the Percent Effect amounted to 11.8%.

On to `CN(Cc1ccc2c(c1)OCCO2)c1ncc(S(N)(=O)=O)s1`, for which the Percent Effect was -1.85%.

With `CCC(=O)N(c1ccc(C(=O)OC)cc1C)C(C)C`, the Percent Effect is -4.13%.

On to `CCc1nnc2n1CCN(C(=O)C(C)Oc1ccc(C#N)cc1)C2` (centres undefined), for which the Percent Effect was 10.6%.

Take `Cc1ccc(C(C(=O)NC(C)(C)CN2CCCC2)N(C)C)cc1` (centres undefined): the Percent Effect was -22.5%.

As for `Cc1n[nH]c(C)c1CCc1ccc(S(C)(=O)=O)cc1`, the Percent Effect turned out to be 0.986%.

Take `Cc1ccc(N2CCCC(Nc3nn4cc(C)nc4s3)C2)nn1` (centres undefined): the Percent Effect came to 8.12%.

Consider `CNc1nc(C(=O)N2CCn3nc(C(=O)OC)cc3C2)cs1`, for which the Percent Effect was -0.197%.

For the compound `Cc1nn(C)c(C)c1-c1ccc(=O)n(C(C)C(=O)NCc2ccco2)n1` (centres undefined), the Percent Effect worked out at 17.2%.

Regarding `Cc1cc(C(=O)NCCN2CCCCC2)nn1C(C)(C)C`, the Percent Effect came out at 24.9%.

`CN(C)CC1(O)CCCN(C(=O)Cn2ccc3ccccc32)CC1` (centres undefined): the Percent Effect was -8.54%.

Consider `CN(Cc1ccc([S+](C)[O-])cc1)c1cncc(Br)c1` (centres undefined), for which the Percent Effect stood at 13.9%.

Consider `COc1cc(N(C)Cc2cc(C(C)(C)C)n[nH]2)ncn1`, for which the Percent Effect was -15.7%.

With `Cc1cc(CN(CC(N)=O)CC(C)C)on1`, the Percent Effect is -2.52%.

Consider `COCCCN1CCCC(c2nccn2CC2CCC2)C1` (centres undefined), for which the Percent Effect came to 0.821%.

As to `O=C1C(N2CCOCC2)CCCN1Cc1cccc(C(F)(F)F)c1` (centres undefined), the Percent Effect was 5.78%.

Consider `COc1ccc2c(c1)CCCN2C(=O)NC1CCCCNC1=O` (centres undefined), for which the Percent Effect is 2.81%.

Take `Cc1nc(NC(=O)NCCCN2CCC(C(N)=O)CC2)sc1C`: the Percent Effect worked out at 6.51%.

`Cc1cc(C(=O)NCCN2CCCCC2C)nn1C(C)(C)C` (centres undefined): the Percent Effect was determined as 1.65%.

Regarding `CCc1ccc2nc(C)cc(C(=O)N[C@@H]3CNC[C@H]3O)c2c1`, the Percent Effect worked out at 0.636%.

On to `O=C(CN1CC(c2nc(-c3ccco3)no2)C1)NCc1ccc(F)cc1`, for which the Percent Effect stood at 1.74%.

For the compound `Cc1ccc(N2CCC(CCN3CCCC3=O)CC2)nn1`, the Percent Effect was -7.57%.

For `COCC(=O)NCCc1nc2cc(-c3ccc(OC)cc3)ncn2n1`, the Percent Effect is 8.07%.

For `CC(NCC(=O)Nc1ccc(N2CCCCCC2)cc1)c1cccs1` (centres undefined), the Percent Effect is 16.8%.

With `COCc1ncc(CN2CCC3(CCNC(=O)CC3)CC2)cn1`, the Percent Effect was 0.0611%.

On to `CC1(C)CN(c2cc(C3CC3)ncn2)C[C@]1(C)O`, for which the Percent Effect worked out at 30.7%.

Turning to `Cc1ncoc1C(=O)N1CCCC(c2ccc3c(N)nn(C)c3n2)C1` (centres undefined), the Percent Effect was determined as 11.4%.

For the compound `CN(Cc1nncn1C)C(=O)c1cc(COc2ccccc2)[nH]n1`, the Percent Effect was -7.68%.
